F508del corr = F508del CFTR correction, initial screen, CFBE line, single point. CFBE cells, YFP halide quenching; stimulated with forskolin plus potentiator P3; % fluorescence drop versus neutral controls. activity (quench increase), % at 7.58 µM. AID 720511, 2013. 350,000 tested, 0.36% active;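 active = mean added fluorescence quench of at least 8% versus neutral control, with both replicates also reaching 8%; inconclusive = only one of the mean or replicate conditions met; inactive = mean below 8% and not both replicates reaching 8%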;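 also: cells transiently co-express mutant CFTR-F508del with the halide-sensitive YFP; corrector assay measuring rescue of mutant channel to the surface after 24 h compound exposure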
PAX8 inh HTS = inhibitors of PAX8-driven TPO luciferase reporter, primary screen, RMG-I cells, single concentration; inhibition, % at 12.6 µM; SteadyGlo, 24 h; 360,000 tested, 1.2% active; AID 652154, 2013;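 active = mean replicate inhibition at least 60% with every replicate also reaching 60%; inconclusive = only one of the two criteria is met; inactive = mean below 60% and not all replicates reaching 60%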;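 also: luciferase light reporting Pax8 driven TPO promoter activity; plate controls were median of neutral control wells for no effect and mitoxantrone controls for full effect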
EWS-Fli inh = EWS/Fli-driven NR0B1 reporter inhibitors, primary screen, A673 cells, NR0B1 luciferase, luminescence, MLPCN library | viability-normalised | inhibition, % at 12.6 µM | 350,000 tested, 0.67% active;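 active = mean inhibition of at least 50% after viability correction, with every replicate also passing that limit; inconclusive = mean reaches 50% but only one of two replicates passes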;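 also: firefly luciferase signal divided by Alamar Blue viability fluorescence both relative to DMSO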
HIV Env fusion = inhibitors of HIV-1 Env-driven cell-cell fusion, primary screen, HeLa-JRFL effector, CEM21 target cells, luciferase. inhibition, % at 12.3 µM. 360,000 tested, 1.1% active;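 active = mean replicate inhibition score of at least 50 and every replicate individually at or above 50; inconclusive = only one of the two criteria met; inactive = mean below 50 and not all replicates reaching 50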;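 also: 0% = plate neutral controls and 100% = maraviroc near 300 nM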
FXN GAA850 act = FXN promoter activators, primary screen, cell-based, luciferase luminescence, HEK293 lucGAA850; HEK293 lucGAA850 FXN promoter luciferase reporter, 24 h; percent of 10 µM SAHA response; activation, % at 6 µM; 360,000 tested, 0.56% active; AID 540364, 2011;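 active = activation above the average of all compounds screened plus 3 SD, cutoff fixed separately per campaign, cut at about 7.5% in these data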;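 also: 0% = DMSO wells and 100% = 10 µM SAHA wells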
Numbers without * were called inactive; ? = inconclusive; / = no result shown; [ ] = remark or other dose. Shown are actives, neighbours in structure and some others; about 2.5% of the full set was active somewhere.

SMILES	F508del corr	PAX8 inh HTS	EWS-Fli inh	HIV Env fusion	FXN GAA850 act
C[C@@H]1CN([C@H](C)CO)C(=O)c2cc(NC(=O)Nc3ccccc3)ccc2O[C@@H]1CN(C)S(=O)(=O)c1ccccc1	1	-29	1	75*[16.7 µM]	/
O=C(Nc1cccc(Cl)c1)N1C[C@H]2[C@@H](c3ccccc31)[C@H](CO)N2C(=O)C1CC1	0	-11	-5	/	/
CCN(CC)S(=O)(=O)c1ccc(Oc2ccc(S(=O)(=O)N(CC)CC)cc2)cc1	/	/	/	62*	-1
COc1ccc(/C=C/C(=O)c2cc(Cl)cc(Cl)c2O)c(OC)c1	1	20	-10	-15	-1
C[C@H]1CN([C@@H](C)CO)C(=O)c2c(c3ccccc3n2C)-c2ccccc2CO[C@H]1CN(C)Cc1ccc2c(c1)OCCN2C	2	1	8	/	/
CSc1ccc(S(=O)(=O)N2c3ccccc3CC2C)cc1 (stereo not drawn)	?	44	51*	29	0
O=c1[nH]c(=O)n(C2CC(O)C(CO)O2)cc1I (stereo not drawn)	0	-19	1	-340	5
Cc1ccccc1S(=O)(=O)N1CC(=O)N2[C@H](CO)[C@@H](c3ccc(C#CCN(C)C)cc3)[C@@H]2C1	1	/	-6	/	/
COc1ccc(OCC(=O)Nc2ccc(N3CCN(C(=O)c4ccccc4)CC3)c(Cl)c2)cc1	-2	20	/	62*	-3
CS(=O)(=O)N(Cc1ccc(Cl)cc1)c1ccc(C(=O)NCCSc2ccccn2)cc1	/	22	/	85*	-1
C[C@H](CO)N1C[C@H](C)[C@H](CN(C)S(=O)(=O)c2cccs2)Oc2c(NC(=O)Nc3ccc(F)cc3)cccc2C1=O	-4	68*	-15	-15[16.7 µM]	/
COc1ccc(-c2cccc(NC(=O)c3ccco3)c2)nn1	1	-12	-8	/	-1
O=C(Nc1ccccc1)N1N=C(c2ccc(F)cc2)CC1c1ccc(F)cc1 (stereo not drawn)	-2	82*	-11	/	-3
CC1CC(C)C[N+](=C2C=C(N3CCCC3)CC(C)(C)C2)C1 (stereo not drawn)	4	75*	48	46	-4
CC(=O)Nc1ccc(NC(=O)CSc2nc3ccccc3c(=O)n2CCCN2CCOCC2)cc1	0	8	-13	15	-2
CC[C@H]1OC(=O)[C@H](C)[C@@H](O[C@H]2C[C@@](C)(OC)[C@@H](O)[C@H](C)O2)[C@H](C)[C@@H](O[C@@H]2O[C@H](C)C[C@H](N(C)C)[C@H]2O)[C@](C)(O)C[C@@H](C)C(=O)[C@H](C)[C@@H](O)[C@]1(C)O	9.0*	0	9	-35	-3
CO[C@@H]1CN(C)C(=O)c2ccc(NC(=O)Cc3ccccc3)cc2OC[C@@H](C)N(C(C)=O)C[C@H]1C	2	/	6	/	/
O=C(Nc1ccccc1)N1C[C@H]2[C@@H](c3ccccc31)[C@H](CO)N2C(=O)c1cccnc1	-1	-55	-31	/	/
O=C(Nc1ccc(C(F)(F)F)cc1)Nc1ccc2c(c1)[C@H]1C[C@H](CC(=O)N3CCc4ccccc4C3)O[C@H](CO)[C@H]1O2	-5	82*	15	2[16.7 µM]	/
O=C(N/N=C/c1c(O)ccc2ccccc12)c1ccc(Br)o1	12*	60	/	30	-7
O=C(c1cccnc1)N1C[C@H]2[C@@H](c3ccccc31)[C@@H](CO)N2C(=O)C1CCOCC1	-3	26	-12	/	/
CC1OC(CC(=O)O)CC2=C1C(=O)c1c(O)cccc1C2=O (stereo not drawn)	-3	130*	32	76*	-16
COc1cccc(C#Cc2ccc3c(c2)O[C@@H](CN(C)C(=O)c2ccccn2)[C@H](C)CN([C@H](C)CO)S3(=O)=O)c1	5	52	18	6[16.7 µM]	/
Cc1ccc(-c2nc(=S)c3c(n2Cc2ccco2)CC(C)(C)OC3)cc1	/	/	/	/	7.6*
COCCOC(=O)c1[nH]c2c(c1C)C(=O)CC(c1ccco1)C2 (stereo not drawn)	7	46	65*	-293	-1
SMILES	F508del corr	PAX8 inh HTS	EWS-Fli inh	HIV Env fusion	FXN GAA850 act
Cc1ccc(S(=O)(=O)N(C)C[C@@H]2OCCCC[C@@H](C)Oc3ccc(NS(=O)(=O)c4ccc(Cl)cc4)cc3C(=O)N([C@H](C)CO)C[C@H]2C)cc1	2	77*	-4	-11[16.7 µM]	/
CC(C)CN(C(=O)COC(=O)C12CC3CC(CC(C3)C1)C2)c1c(N)n(Cc2ccccc2)c(=O)[nH]c1=O	-3	3	30	70*	1
O=C(C1CC1)N1CCC(c2nc(-c3ccc(S(=O)(=O)NCC4CCCO4)cc3)no2)CC1 (stereo not drawn)	2	/	14	/	-5
C[C@@H]1CCCCO[C@H](CN(C)Cc2ccc(C(F)(F)F)cc2)[C@H](C)CN([C@H](C)CO)C(=O)c2cc(NC(=O)Nc3ccc4c(c3)OCO4)ccc2O1	1	67*	8	39[16.7 µM]	/
CC1(C)N=C(N)N=C(N)N1c1ccccc1	/	/	/	/	2
COc1ccc(NC(=O)Nc2ccc3c(c2)C(=O)N([C@@H](C)CO)C[C@@H](C)[C@@H](CN(C)Cc2ccccc2)O3)cc1	1	23	6	-13[16.7 µM]	/
COC(=O)[C@@H](CC(C)C)N(Cc1ccccc1)S(=O)(=O)N(Cc1ccccc1)[C@@H](CC(C)C)C(=O)OC	3	4	-5	85*	1
COc1ccccc1NC(=O)c1nc(S(=O)(=O)Cc2ccccc2)ncc1Cl	1	130*	59*	-4	5
O=C(c1ccc(Br)cc1)c1cc([N+](=O)[O-])ccc1N1CCCCC1	/	97*	/	-92	1
CN(Cc1ccc(OC(F)F)cc1)C(=O)c1ccccc1Sc1ccccc1C#N	1	26	28	56*	-1
Cc1ccc(-c2ccc3c(c2)O[C@H](CN(C)Cc2ccncc2)[C@@H](C)CN([C@@H](C)CO)S3(=O)=O)cc1	3	/	72*	91*[16.7 µM]	/
COc1ccc(NC(=O)Nc2ccc3c(c2)C(=O)N([C@@H](C)CO)C[C@@H](C)[C@H](CN(C)Cc2ccc(-c4ccccc4)cc2)O3)cc1	0	/	-1	/	/
CN(C)CCCN1c2ccccc2Sc2ccccc21	11*	8	5	21	1
CCc1ccccc1NC(=O)c1cc([N+](=O)[O-])ccc1N1CCOCC1	1	36	0	-15	0
C[C@@H]1CN([C@H](C)CO)C(=O)c2cc(NC(=O)Cc3ccccc3)ccc2O[C@@H](C)CCCCO[C@@H]1CN(C)C(=O)Nc1cccc2ccccc12	-2	64*	-8	-60[16.7 µM]	/
COc1ccc(-n2nnnc2SCC(=O)NC2CC2)cc1	0	75*	4	/	0
CS(=O)(=O)N(Cc1ccccc1)c1ccc(C(=O)Nc2cccnc2)cc1	/	/	/	-19	-1
CCN(C)C[C@@H]1Oc2cc(C#CCC3CCCC3)ccc2S(=O)(=O)N([C@@H](C)CO)C[C@H]1C	-2	18	9	-5[16.7 µM]	/
CCOc1ccc2ccccc2c1/C=N\NC(=O)OC	0	141*	-4	/	-2

Source: PubChem
